The panel holds about 83,000 compounds, 20% with a hit somewhere; the sample as a whole holds those more often.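 Results are percent growth after 48 hours of single-concentration exposure. 100 means growth as in untreated cells, lower positive values show inhibition; negative values down to -100 show cell death.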 A number with no mark means an inactive call. The source made the active and inactive calls. How the source made its calls: active means growth percent below 10; inactive means the rest.

Test systems include HCT-15 colon; HT29 colon; SNB-75 CNS; SNB-19 CNS; U251 CNS; PC-3 prostate; SK-MEL-5 melanoma; UACC-62 melanoma; LOX IMVI melanoma; SK-MEL-28 melanoma; SK-MEL-2 melanoma; EKVX NSCLC; SN12C renal; UO-31 renal; TK-10 renal; ACHN renal; CAKI-1 renal; A498 renal; CCRF-CEM leukemia; MOLT-4 leukemia.
Assay in all cases: NCI-60 one-dose screen, 48 h (100 = growth as untreated, 0 = no growth, -100 = all killed)
Settings in all cases: 10 µM unless noted

`C=C1C(=O)O[C@H]2[C@H]1CC/C(COC(=O)NCCCCNC(=O)OC/C1=C/CC[C@@]3(C)O[C@H]3[C@H]3OC(=O)C(=C)[C@@H]3CC1)=C\CC[C@@]1(C)O[C@@H]21`: the growth is 81.6% with HCT-15 colon; 5.38% (active) in the assay with HT29 colon; 49.5% in the assay with SNB-75 CNS; 90.9% with SNB-19 CNS; 73.6% in the assay on U251 CNS; 67.7% in the assay with PC-3 prostate. In addition, the growth with SK-MEL-5 melanoma was 76.8%; in the assay with UACC-62 melanoma, -20.8% (active); in the assay on LOX IMVI melanoma, -22.5% (active); with SK-MEL-28 melanoma, -10.1% (active); in the assay on SK-MEL-2 melanoma it was 36.4%; with EKVX NSCLC, 89%. The growth in the assay on SN12C renal was 19.6%; in the assay with UO-31 renal, 79.8%; in the assay with TK-10 renal, 20.1%; in the assay with ACHN renal, 57.5%; in the assay with CAKI-1 renal, 76.8%; in the assay on A498 renal, 95.1%. The growth is -33.6% (active) in the assay on CCRF-CEM leukemia and -14.8% (active) with MOLT-4 leukemia.
As for `Clc1nccc2c(-c3csc(-c4c[nH]c5ccc(Br)cc45)n3)c[nH]c12`, the growth with HCT-15 colon is -49.4% (active); in the assay on HT29 colon, 5.95% (active); in the assay with SNB-75 CNS it was 21%; with SNB-19 CNS, 44.6%; in the assay on U251 CNS, -2.09% (active); with PC-3 prostate, 19.9%. The growth with SK-MEL-5 melanoma is 47.2%; with UACC-62 melanoma, 17%; in the assay on LOX IMVI melanoma, -31.9% (active); in the assay on SK-MEL-28 melanoma it was -8.62% (active); in the assay on SK-MEL-2 melanoma, 48.7%; in the assay with EKVX NSCLC, 42.5%. Moreover, the growth is 54% with SN12C renal; 9.83% (active) in the assay with UO-31 renal; 28.6% with TK-10 renal; 6.55% (active) with ACHN renal; 32.9% with CAKI-1 renal; -1.69% (active) in the assay on A498 renal. The growth was 20.1% in the assay with CCRF-CEM leukemia and 22% in the assay with MOLT-4 leukemia.
For the compound `S=c1nc(CS)[nH]c2ccccc12`, the growth is 93.2% in the assay with HCT-15 colon; 101% with HT29 colon; 86.7% with SNB-75 CNS; 92.5% in the assay on SNB-19 CNS; 96.7% with U251 CNS; 93.9% in the assay with PC-3 prostate. The growth in the assay with SK-MEL-5 melanoma was 95.7%; in the assay on UACC-62 melanoma, 90.6%; with LOX IMVI melanoma, 91%; with SK-MEL-28 melanoma it was 105%; with SK-MEL-2 melanoma it was 101%; in the assay on EKVX NSCLC, 84%. Besides, the growth in the assay with SN12C renal was 95.4%; in the assay with UO-31 renal, 71.8%; in the assay on TK-10 renal it was 161%; in the assay with ACHN renal, 93.5%; with CAKI-1 renal it was 77.1%; in the assay with A498 renal, 53.2%. Also, the growth with CCRF-CEM leukemia and in the assay on MOLT-4 leukemia was 102% throughout.
Turning to `COCCn1cc(-c2nc(-c3cn(CCOC)c4ncccc34)cs2)c2ccccc21`, the growth with HCT-15 colon was 18.1%; in the assay on HT29 colon, 89.5%; with SNB-75 CNS, 64.6%; in the assay with SNB-19 CNS, 71.1%; in the assay on U251 CNS, 72.8%; in the assay with PC-3 prostate it was 73.1%. The growth with SK-MEL-5 melanoma was 7.97% (active); with UACC-62 melanoma it was 87.1%; in the assay on LOX IMVI melanoma, 86.1%; in the assay on SK-MEL-28 melanoma it was 105%; in the assay on SK-MEL-2 melanoma it was 59.9%; with EKVX NSCLC, 27.9%. In addition, the growth in the assay on SN12C renal was 107%; in the assay on UO-31 renal it was 98.6%; in the assay on TK-10 renal it was 33.3%; in the assay with ACHN renal, 91.6%; with CAKI-1 renal, 94.6%; in the assay on A498 renal, 123%. For the same compound, the growth in the assay on CCRF-CEM leukemia was 128%; with MOLT-4 leukemia, 122%.
With `COc1ccc(-c2ccc(-c3ccc(C(=N)N)cn3)s2)cc1Cl`, the growth in the assay on HCT-15 colon was -72.5% (active); in the assay on HT29 colon, -52.6% (active); in the assay on SNB-75 CNS, -98.4% (active); with SNB-19 CNS, -73.9% (active); with U251 CNS, -62.2% (active); in the assay with PC-3 prostate, -80.9% (active). For the same compound, the growth in the assay on SK-MEL-5 melanoma was -48.4% (active); in the assay on UACC-62 melanoma it was -92.3% (active); in the assay with LOX IMVI melanoma, -84.5% (active); with SK-MEL-28 melanoma, -86.6% (active); in the assay on SK-MEL-2 melanoma it was -54% (active); in the assay with EKVX NSCLC, -58.4% (active). Also, the growth in the assay with SN12C renal was -81% (active); in the assay on UO-31 renal it was -89.9% (active); in the assay with TK-10 renal it was -73.1% (active); in the assay with ACHN renal it was -98.2% (active); in the assay with CAKI-1 renal, -98.4% (active); in the assay on A498 renal, 99%. In addition, the figures for the growth in the assay on CCRF-CEM leukemia and in the assay on MOLT-4 leukemia were -36.1% (active) and -31.5% (active), respectively.
As to `CC(=O)c1c(C)nc(SCC(=O)Nc2ccc(Cl)cc2)n1-c1ccc(Cl)cc1`, the growth was 84.6% in the assay on HCT-15 colon; 83% in the assay with HT29 colon; 73.1% with SNB-75 CNS; 93.7% in the assay with SNB-19 CNS; 89.8% in the assay on U251 CNS; 71.8% in the assay with PC-3 prostate. Further, the growth with SK-MEL-5 melanoma was 81.9%; in the assay on UACC-62 melanoma it was 69.7%; in the assay on LOX IMVI melanoma, 93.1%; in the assay with SK-MEL-28 melanoma, 104%; with SK-MEL-2 melanoma it was 94%; in the assay with EKVX NSCLC, 95.5%. In addition, the growth in the assay with SN12C renal is 87%; in the assay with UO-31 renal it was 80.9%; with TK-10 renal it was 99.5%; with ACHN renal, 93.7%; in the assay with CAKI-1 renal it was 81.7%; in the assay with A498 renal, 83.2%. The growth in the assay with CCRF-CEM leukemia was 87.5%; in the assay on MOLT-4 leukemia it was 64.1%.
Take `CCN(CC)CC(=O)Nc1ccc2ncnc(Nc3ccc(Oc4cccc(F)c4)c(Cl)c3)c2c1`: the growth was 17.6% in the assay on HCT-15 colon; 14.4% in the assay with HT29 colon; 66.4% in the assay on SNB-75 CNS; 72.2% in the assay on SNB-19 CNS; 45.2% in the assay with U251 CNS; 44.7% in the assay on PC-3 prostate. In addition, the growth in the assay on SK-MEL-5 melanoma was 58.4%; in the assay on UACC-62 melanoma it was 86.9%; with LOX IMVI melanoma it was -42% (active); in the assay on SK-MEL-28 melanoma, 81.3%; in the assay with SK-MEL-2 melanoma, 90.9%; in the assay on EKVX NSCLC, 42.8%. Moreover, the growth in the assay with SN12C renal is 67.8%; with UO-31 renal, 22%; with TK-10 renal, 51.9%; with ACHN renal it was 41.6%; with CAKI-1 renal it was 46.6%; in the assay on A498 renal it was 44.2%. The growth in the assay with CCRF-CEM leukemia is 46.8%; in the assay with MOLT-4 leukemia, 41.8%.

(Values after PubChem BioAssay (NCI).)
